Screening results as filed in PubChem BioAssay.
Most compounds without a hit are left out; they make up all but 2.4% or so of the library.
D2 ag-1: D2 dopamine receptor (human) agonism; P14416; HEK293 T-REx D2 cells, calcium flux agonist mode; activation, % at 2 µM; 340,000 compounds, 0.53% hits; AID 485358;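 active = activation over 3 SD above normal in the single-dose calcium agonist read, cut at about 30% in these data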; note: 0% is about no effect
Target sequence (P14416 whole entry, looked up): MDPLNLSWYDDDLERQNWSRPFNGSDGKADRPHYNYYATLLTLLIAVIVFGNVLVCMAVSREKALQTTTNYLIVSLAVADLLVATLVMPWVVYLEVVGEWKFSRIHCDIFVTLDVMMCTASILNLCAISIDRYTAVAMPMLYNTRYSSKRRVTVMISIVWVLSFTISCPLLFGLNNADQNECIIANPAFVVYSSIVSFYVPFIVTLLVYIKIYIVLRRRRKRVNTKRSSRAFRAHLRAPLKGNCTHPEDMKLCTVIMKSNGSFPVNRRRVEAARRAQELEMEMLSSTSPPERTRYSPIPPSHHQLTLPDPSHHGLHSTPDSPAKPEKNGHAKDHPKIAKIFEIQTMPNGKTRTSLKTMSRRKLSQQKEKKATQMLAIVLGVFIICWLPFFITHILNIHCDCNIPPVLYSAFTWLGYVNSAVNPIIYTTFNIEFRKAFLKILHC
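Tetracycline-induced HEK293 Trex cells with D2 receptor force-coupled to calcium signaling, plated overnight at 30 C and loaded with no-wash calcium dye. Calcium flux read kinetically for 180 s after compound addition; responses flag agonists.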
D2 ag-2: human D2 receptor agonism in beta-arrestin assay. P14416. DiscoveRx PathHunter D2 beta-arrestin, luminescence, 90 min; 100% = 57 uM dopamine signal. activation, % (concentration not given with the values). AID 624465. 360,000 compounds, 0.084% hits; in the data active = activation above about 40%; inconclusive = between about 15% and that limit
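DiscoveRx PathHunter D2 beta-arrestin cells (2,100/well) attached overnight, then compound-stimulated 90 min at 37 C in HBSS/10 mM HEPES/0.1% Tween-20 buffer; beta-galactosidase complementation read by luminescence after 1 h at ambient temperature. Dopamine 57 uM final (EC100) as control.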
D2 antag: antagonizes the human D2 dopamine receptor; P14416; HEK293 TREx D2 cells, calcium flux, dopamine EC80; inhibition, % at 10 µM; 340,000 compounds, 2% hits; AID 485344; in the data active = inhibition above about 30%; inactive = below that, where a call was filed; note: 0% is about no effect
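Overnight-induced (tetracycline, 30 C) HEK293 T-REx cells carrying force-coupled D2 receive a no-wash calcium dye, then compound, then EC80 dopamine at 180 s; signals are read kinetically throughout.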
D2 PAM-1: positive allosteric modulators of human D2 dopamine receptor | P14416 | DiscoveRx D2 beta-arrestin cells, luminescence, 90 min; 100% = 57 uM dopamine signal | potentiation, % (test concentration not listed) | 360,000 compounds, 0.23% hits; in the data active = potentiation above about 50%; inconclusive = mostly about 30% to 49%
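PathHunter D2 cells, attached overnight at 37 deg C, received compound in DMSO plus dopamine at EC20 (50 nM final) for 90 min at 37 deg C. Beta-arrestin recruitment was read as luminescence after 1 h with detection reagent at ambient temperature.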
D2 PAM-2: positively modulates the human D2 dopamine receptor allosterically | HEK293 T-REx D2, calcium flux, EC20 dopamine potentiation | potentiation, % at 10 µM | 340,000 compounds, 0.34% hits;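 active = potentiation over 3 SD above the plate norm, cut at about 30% in these data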; note: 0% is about no effect
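Potentiation of an EC20 dopamine calcium response is measured in a force-coupled, tetracycline-inducible Hek293 Trex D2 line. Compound-only kinetic reads over 180 s flag agonists before dopamine addition.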
The depositor's hits bear a star.

What do the screens show for `CCOc1ccc(C2C(C#N)=C(N)SC(N)=C2C#N)c(OCC)c1`?
D2 ag-1: 1; D2 ag-2: 2; D2 antag: 31*; D2 PAM-1: 9; D2 PAM-2: 0

Results for CCOc1ccc(C(=O)NCC(=O)Nc2ncccc2C)cc1OCC ?
D2 ag-1: 2; D2 ag-2: 0; D2 antag: -2; D2 PAM-1: -14; D2 PAM-2: -3

Results for COC(=O)c1ccsc1NC(=O)CS(=O)(=O)c1ccccc1 ?
D2 ag-1: 0; D2 ag-2: -1; D2 antag: 31*; D2 PAM-1: -12; D2 PAM-2: -12

What do the screens show for `Cn1c(-n2cccc2)c(-c2c(-c3ccccc3)[nH]c3c2c(=O)[nH]c(=O)n3C)c(=O)[nH]c1=O`?
D2 ag-1: 1; D2 PAM-2: 7

Results for O=C(CC(NCc1cccnc1)C(=O)O)Nc1ccc(F)cc1 (stereo not drawn) ?
D2 ag-1: 1; D2 PAM-2: 15

How did CCN1CCN(c2ncnc3scc(-c4ccc(C)c(C)c4)c23)CC1 do in these assays?
D2 ag-1: 9; D2 ag-2: 13; D2 antag: 8; D2 PAM-1: -1; D2 PAM-2: -1

Results for COc1cc(OC)cc(C(=O)NNC(=O)C(CCC(N)=O)NS(=O)(=O)c2ccc(Cl)cc2)c1 (stereo not drawn) ?
D2 ag-2: 1; D2 PAM-1: -3

How did COc1ccc(C(=O)NC2=NCCS2)cc1S(=O)(=O)N1CCOCC1 do in these assays?
D2 ag-2: -5; D2 PAM-1: -7

What do the screens show for `COc1cc(NC(=O)CSc2nc3nc(C)c(Cc4ccccc4Cl)c(C)n3n2)cc(OC)c1`?
D2 ag-1: 0

How did C[C@@H]1CN([C@@H](C)CO)C(=O)c2cc(Br)cnc2O[C@H]1CN(C)C(=O)NC1CCCC1 do in these assays?
D2 ag-2: -8; D2 PAM-1: -6

What do the screens show for `CCCC1(C2CCCC2)NC(=O)NC1=O` (stereo not drawn)?
D2 ag-2: -1; D2 PAM-1: -4

Results for O=C(NCCN1CCc2ccccc2C1)C1CC(=O)N(C2CCCC2)C1 (stereo not drawn) ?
D2 ag-1: 1; D2 ag-2: -2; D2 antag: 33*; D2 PAM-1: -28; D2 PAM-2: 14

Results for COc1ccc(OCC(=O)Nc2ccc3c(c2)nc(CCN2CCN(c4ccccn4)CC2)n3C)cc1 ?
D2 ag-2: 7; D2 PAM-1: -18

What do the screens show for `Cc1ccc(N=Cc2sc(O)c3ccccc23)cc1`?
D2 ag-1: 65*; D2 ag-2: 12; D2 antag: -6; D2 PAM-1: -1; D2 PAM-2: -7

What do the screens show for `CN(c1cccc(NC(=O)CN(c2cccc(F)c2)S(C)(=O)=O)c1)S(C)(=O)=O`?
D2 ag-1: 0; D2 ag-2: -4; D2 antag: -20; D2 PAM-1: -7; D2 PAM-2: 0

Results for CCCCC(=O)NCc1ccc2c(c1)cc(C)n2C ?
D2 ag-1: 1; D2 ag-2: -2; D2 antag: 34*; D2 PAM-1: -11; D2 PAM-2: -10

How did Cc1ccc(CN(C(=O)c2csnn2)C(C(=O)NC2CCCC2)c2ccco2)cc1 (stereo not drawn) do in these assays?
D2 ag-1: 2; D2 ag-2: -3; D2 antag: -16; D2 PAM-1: -6; D2 PAM-2: -17

What do the screens show for `Cc1ccc(CSCCNC(=O)CSCc2ccc([N+](=O)[O-])cc2)cc1`?
D2 ag-1: -3; D2 ag-2: 0; D2 antag: 32*; D2 PAM-1: -15; D2 PAM-2: -9

Results for O=S1(=O)CC(N2CC=CC2)CN1Cc1ccccc1 (stereo not drawn) ?
D2 ag-2: -5; D2 PAM-1: -12

Results for O=C(CN1C(=O)c2ccccc2C1=O)N1CCCCC1 ?
D2 ag-1: 1; D2 ag-2: -4; D2 antag: -14; D2 PAM-1: -1; D2 PAM-2: 3

Results for Cc1cccc(C(=O)NC(=S)NCc2ccccc2)c1 ?
D2 ag-2: -6; D2 PAM-1: -8

Results for CN(Cc1ccccc1)C(=C(Cl)Cl)C(=C1NCCN1)[N+](=O)[O-] ?
D2 ag-1: 1; D2 ag-2: -3; D2 antag: 34*; D2 PAM-1: -9; D2 PAM-2: -9

What do the screens show for `CCCC(C(=O)NC1CCCC1)N(CC1CCCO1)C(=O)CNS(=O)(=O)c1ccc(F)cc1` (stereo not drawn)?
D2 ag-1: 0; D2 ag-2: -4; D2 antag: 32*; D2 PAM-1: -1; D2 PAM-2: -4

What do the screens show for `COc1cccc(C2/C(=C(\O)c3ccc4c(c3)OCO4)C(=O)C(=O)N2CCN(C)C)c1OC` (stereo not drawn)?
D2 ag-1: -2; D2 ag-2: -3; D2 antag: 41*; D2 PAM-1: -10; D2 PAM-2: 4

Results for CCc1ccc(NC(=O)c2cnn3ccccc23)cc1 ?
D2 ag-1: -1; D2 ag-2: -4; D2 antag: 42*; D2 PAM-1: -11; D2 PAM-2: -1

What do the screens show for `Cc1cc(C)c(NC(=O)c2sc3nc(C)cc(C)c3c2NC(=O)c2ccccc2)c(C)c1`?
D2 ag-1: 0; D2 PAM-2: -7

Results for S=C(NCCN1CCOCC1)Nc1ccc(Cl)cc1 ?
D2 ag-1: 0; D2 ag-2: -3; D2 antag: 1; D2 PAM-1: -7; D2 PAM-2: -13

Results for Cc1cccc(C(=O)O/N=C(\N)c2ccc(Cl)cc2)c1 ?
D2 ag-1: 0; D2 ag-2: 46*; D2 antag: 14; D2 PAM-1: -6; D2 PAM-2: -9

What do the screens show for `O=C(O)c1ccc(NS(=O)(=O)c2cc(C(=O)O)ccc2Br)cc1`?
D2 ag-1: 0; D2 ag-2: 7; D2 antag: 1; D2 PAM-1: 70*; D2 PAM-2: 1

What do the screens show for `CCOC(=O)C1=C(C)NC(=O)NC1c1cc2c(cc1Br)OCO2` (stereo not drawn)?
D2 ag-1: 0; D2 ag-2: -3; D2 antag: -11; D2 PAM-1: -9; D2 PAM-2: 51*

What do the screens show for `O=C(NCCS(=O)(=O)N1CCN(c2ccc(F)cc2)CC1)C1CC(=O)N(c2ccccc2)C1` (stereo not drawn)?
D2 ag-1: 0; D2 ag-2: 0; D2 antag: -11; D2 PAM-1: 6; D2 PAM-2: -9

What do the screens show for `Cc1cc(C)cc(OC(=O)N2CCOCC2)c1`?
D2 ag-1: 0; D2 ag-2: -3; D2 antag: 38*; D2 PAM-1: 11; D2 PAM-2: 9
